Experimental data reported in PubChem BioAssay (NCATS).
Inconclusive results are not listed. Activity calls are given as the source filed them. The call rests on the fitted dose curve; in most records, active means well fitted inhibition curve with a large enough effect; inconclusive means small, poorly fitted or top-dose-only effect; inactive means flat fitted curve, though single readings scatter.

How the values were obtained:
Assay in all cases: qHTS profiling for inhibitors of Plasmodium falciparum proliferation (AID 504749); further: nearly all actives have a fitted effect of over 60% in size
CP260 = conditions: P. falciparum in erythrocytes, SYBR Green DNA, 72 h; series mostly up to 28.7 µM
Summary of the method: (§1)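 Quantitative HTS: compounds pinned into medium, infected erythrocytes added (0.3% parasitemia, 2.5% hematocrit), 72 h culture at 37 C under 5% CO2. Saponin/Triton lysis with SYBR Green I, overnight RT, then fluorescence read.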

CP262 = conditions: P. falciparum in erythrocytes, SYBR Green DNA, 72 h; series mostly up to 28.7 µM
Summary of the method: as §1

CP265 = conditions: P. falciparum in erythrocytes, SYBR Green DNA, 72 h; series mostly up to 12.8 µM
Summary of the method: as §1

CP266 = conditions: P. falciparum in erythrocytes, SYBR Green DNA, 72 h; series mostly up to 12.8 µM
Summary of the method: as §1

CP268 = conditions: P. falciparum in erythrocytes, SYBR Green DNA, 72 h; series mostly up to 28.7 µM
Summary of the method: as §1

CP269 = conditions: P. falciparum in erythrocytes, SYBR Green DNA, 72 h; series mostly up to 28.7 µM
Summary of the method: as §1

CP286 = conditions: P. falciparum in erythrocytes, SYBR Green DNA, 72 h; series mostly up to 28.7 µM
Summary of the method: as §1

CP291 = conditions: P. falciparum in erythrocytes, SYBR Green DNA, 72 h; series mostly up to 28.7 µM
Summary of the method: as §1

CP297 = conditions: P. falciparum in erythrocytes, SYBR Green DNA, 72 h; series mostly up to 28.7 µM
Summary of the method: as §1

CP305 = conditions: P. falciparum in erythrocytes, SYBR Green DNA, 72 h; series mostly up to 28.7 µM
Summary of the method: as §1

CP315 = conditions: P. falciparum in erythrocytes, SYBR Green DNA, 72 h; series mostly up to 28.7 µM
Summary of the method: as §1

CP325 = conditions: P. falciparum in erythrocytes, SYBR Green DNA, 72 h; series mostly up to 28.7 µM
Summary of the method: as §1

CP329 = conditions: P. falciparum in erythrocytes, SYBR Green DNA, 72 h; series mostly up to 28.7 µM
Summary of the method: as §1

CP335 = conditions: P. falciparum in erythrocytes, SYBR Green DNA, 72 h; series mostly up to 12.8 µM
Summary of the method: as §1

DFO2036 = conditions: P. falciparum in erythrocytes, SYBR Green DNA, 72 h; series mostly up to 28.7 µM
Summary of the method: as §1

DIV14 = conditions: P. falciparum in erythrocytes, SYBR Green DNA, 72 h; series mostly up to 28.7 µM
Summary of the method: as §1

DIV17 = conditions: P. falciparum in erythrocytes, SYBR Green DNA, 72 h; series mostly up to 28.7 µM
Summary of the method: as §1

DIV30 = conditions: P. falciparum in erythrocytes, SYBR Green DNA, 72 h; series mostly up to 28.7 µM
Summary of the method: as §1

Dd2 = conditions: P. falciparum in erythrocytes, SYBR Green DNA, 72 h; series mostly up to 28.7 µM
Summary of the method: as §1

ECU = conditions: P. falciparum in erythrocytes, SYBR Green DNA, 72 h; series mostly up to 28.7 µM
Summary of the method: as §1

FAB9 = conditions: P. falciparum in erythrocytes, SYBR Green DNA, 72 h; series mostly up to 28.7 µM
Summary of the method: as §1

GB4 = conditions: P. falciparum in erythrocytes, SYBR Green DNA, 72 h; series mostly up to 28.7 µM
Summary of the method: as §1

HB3 = conditions: P. falciparum in erythrocytes, SYBR Green DNA, 72 h; series mostly up to 28.7 µM
Summary of the method: as §1

ICS = conditions: P. falciparum in erythrocytes, SYBR Green DNA, 72 h; series mostly up to 28.7 µM
Summary of the method: as §1

JCK = conditions: P. falciparum in erythrocytes, SYBR Green DNA, 72 h; series mostly up to 28.7 µM
Summary of the method: as §1

N140 = conditions: P. falciparum in erythrocytes, SYBR Green DNA, 72 h; series mostly up to 28.7 µM
Summary of the method: as §1

P93_24 = conditions: P. falciparum in erythrocytes, SYBR Green DNA, 72 h; series mostly up to 28.7 µM
Summary of the method: as §1

P94_40 = conditions: P. falciparum in erythrocytes, SYBR Green DNA, 72 h; series mostly up to 28.7 µM
Summary of the method: as §1

PAD = conditions: P. falciparum in erythrocytes, SYBR Green DNA, 72 h; series mostly up to 28.7 µM
Summary of the method: as §1

PC15 = conditions: P. falciparum in erythrocytes, SYBR Green DNA, 72 h; series mostly up to 28.7 µM
Summary of the method: as §1

PC26 = conditions: P. falciparum in erythrocytes, SYBR Green DNA, 72 h; series mostly up to 28.7 µM
Summary of the method: as §1

PC49 = conditions: P. falciparum in erythrocytes, SYBR Green DNA, 72 h; series mostly up to 28.7 µM
Summary of the method: as §1

SC27B = conditions: P. falciparum in erythrocytes, SYBR Green DNA, 72 h; series mostly up to 28.7 µM
Summary of the method: as §1

TAB113 = conditions: P. falciparum in erythrocytes, SYBR Green DNA, 72 h; series mostly up to 28.7 µM
Summary of the method: as §1

TAB165 = conditions: P. falciparum in erythrocytes, SYBR Green DNA, 72 h; series mostly up to 28.7 µM
Summary of the method: as §1

W2 = conditions: P. falciparum in erythrocytes, SYBR Green DNA, 72 h; series mostly up to 12.8 µM
Summary of the method: as §1

Measured: Potency

CNC(C)[C@@H](O)c1ccc(O)cc1 (stereo partly specified)
inactive: CP260 | CP262 | CP265 | CP266 | CP268 | CP269 | CP286 | CP291 | CP297 | CP305 | CP315 | CP325 | CP329 | CP335 | DFO2036 | DIV14 | DIV17 | DIV30 | Dd2 | ECU | FAB9 | GB4 | HB3 | ICS | JCK | N140 | P93_24 | P94_40 | PAD | PC15 | PC26 | PC49 | SC27B | TAB113 | TAB165 | W2
